Experimental findings from PubChem BioAssay AID504832 (National Center for Advancing Translational Sciences (NCATS), 2011) are described below.

Structures are written as SMILES. Hit rate of the full screen: of about 310,000 compounds, about 18,000 (5.8%) were called active. Roughly 22% stayed inconclusive and do not appear here. Calls follow the shape of the dose curve; as a rule, active = well fitted inhibition curve with a large enough effect; inconclusive = small, poorly fitted or top-dose-only effect, or another doubt; inactive = no such curve, though single readings can be large or run the other way. The entries come from a sample that favours actives as a whole. Entries that show only a call come without a potency.
Potency is read from the fitted curve at half-maximal effect.

This assay in a line: Primary qHTS for delayed death inhibitors of the malarial parasite plastid, 48 hour incubation. The note with it: P. falciparum luciferase growth in erythrocytes; series mostly up to 28.7 µM. The procedure, abridged:
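Firefly luciferase activity from engineered P. falciparum reports growth; inhibitors lower the luminescent signal. Cultures contained 2% hematocrit erythrocytes at 0.1% final parasitemia.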
On the technique in general: Quantitative high-throughput screening tests each substance at several concentrations.
Take `O=C(CSc1nnc2c(n1)[nH]c1ccccc12)NC1CCCCC1`: the Potency result is “inactive”.

Turning to `Cc1ccc(OCC(=O)Nc2ccc(C(=O)O)cc2NC(=O)COc2ccc(C)c(C)c2)cc1C`, the Potency entry was “inactive”.

With `Cc1cccc(N(C(=O)c2sc(C)nc2C)C(C(=O)NCC2CCCO2)c2ccccc2)c1` (stereo not given), the Potency result was “inactive”.

With `Cc1ccc(C(=O)NCCN2CCOCC2)cc1C`, the Potency result is “inactive”.

As for `C=CCOc1ccc(/C=C2/C(=O)ON=C2C)cc1OCC`, the Potency entry was “inactive”.

In the case of `COc1ccc(C(=O)Nc2sc(C)c(C)c2CN2CCOCC2)cc1`, the Potency entry is “inactive”.

For `CN(C1CCS(=O)(=O)C1)S(=O)(=O)c1ccc2ccccc2c1` (stereo not given), the Potency entry is “inactive”.

In the case of `OCC[C@H]1C[C@H](O)[C@@H](O)[C@]2(CCc3ccccc3O2)O1`, the Potency result was “inactive”.

For the molecule `Cc1ccc(N(C(=O)CNC(=O)c2ccco2)C(C(=O)NC2CCCC2)c2ccncc2)cc1` (stereo not given), the Potency entry is “inactive”.

Turning to `S=c1[nH]nc(-c2cc(-c3ccsc3)n[nH]2)n1-c1ccccc1`, the Potency entry was “inactive”.

For `COc1ccc(S(=O)(=O)NC(C)C(=O)NCc2ccncc2)cc1Cl` (stereo not given), the Potency result was “inactive”.

For `Cc1nc2ccccc2c2oc(C(=O)NCC3CCCO3)cc12` (stereo not given), the Potency result was “inactive”.

Turning to `COc1ccc(NC(=O)CN(C)CC(=O)Nc2cccc(C(F)(F)F)c2)cc1`, the Potency entry is “inactive”.

`COC(=O)c1ccc(C23CC4(C2)[C@H](CN(Cc2cccnc2)[C@@H]4c2ccccc2)C3c2ccc(Cl)nc2)cc1` (stereo not given in full): the Potency was 10.4 µM (active).

With `CC(C)(C)n1nnnc1C(c1ccc2ncccc2c1)N1CCSCC1` (stereo not given), the Potency was 9.28 µM (active).

On to `CCOc1cc(NC(=O)c2ccccc2C(=O)O)c(OCC)cc1NC(=O)c1ccccc1F`, for which the Potency is 4.15 µM (active).

For `O=C(c1cc(COc2ccc(F)cc2F)on1)N1CCOCC1`, the Potency entry is “inactive”.

On to `CC[N+](C)(CC)CCC[n+]1c(-c2ccccc2)c2cc(N)ccc2c2ccc(N)cc21`, for which the Potency is 1.85 µM (active).

In the case of `CCCCC(=O)Nc1ccc(C(=O)Nc2cc(C(F)(F)F)ccc2Cl)cc1`, the Potency entry was “inactive”.

For the molecule `COc1ccc(C)cc1NC(=O)NCc1ccccn1`, the activity change, negative = inhibition was -13% [at 5.75 µM] (inactive).

With `CSc1nnc2ccc(-c3ccc(C)cc3)nn12`, the Potency entry is “inactive”.

Consider `COc1ccccc1C(=O)NCCC(=O)NN1C(=O)NC2(CCCCC2)C1=O`, for which the Potency result is “inactive”.

Take `CC1(c2ccc(Cl)cc2Cl)NC(=O)N(CC(=O)Nc2cccnc2Cl)C1=O` (stereo not given): the Potency result is “inactive”.

Consider `CCOC(=O)Nc1ccc(NC(=O)OCC)cc1`, for which the Potency result was “inactive”.

Turning to `C[n+]1cc(-c2ccccc2)oc1-c1ccccc1`, the Potency result was “inactive”.

Consider `O=C(COC(=O)c1cccc(Cl)c1)NC1CCCCCCC1`, for which the Potency result was “inactive”.

On to `CCc1ccc(NC(=O)N2CCc3ccccc3C2)cc1`, for which the Potency entry was “inactive”.

As for `O=C(Nc1ccccc1)N1CCN(C2c3ccccc3-c3ccccc32)CC1`, the Potency is 2.62 µM (active).

For `CC(C)(C)NC(=O)C(c1ccncc1)N(C(=O)CNC(=O)c1ccco1)c1ccc2c(c1)OCO2` (stereo not given), the Potency result is “inactive”.

Consider `O=C(NCCc1ccc(Cl)cc1Cl)c1cc([N+](=O)[O-])c[nH]c1=O`, for which the Potency result was “inactive”.
